Pol III holo inh – DNA polymerase III holoenzyme inhibition | reconstituted DNA polymerase III holoenzyme replication, biochemical | Potency, µM (doses to about 57.1 µM) | 71,000 tested, 0.25% active | AID 603
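Reconstituted *E. coli* holoenzyme (0.35 nM Pol III, 1 nM beta, 154 nM SSB, 2 nM primase) was preincubated with compound for 15 min at RT. Synthesis on 1.4 nM ssM13Gori ran 35 min, then was stopped with PicoGreen/EDTA and read as dsDNA fluorescence.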
BRCT PPI green – inhibitors of human BRCA1 BRCT-phosphoprotein interaction (green fluorophore). BRCA1 BRCT-phosphopeptide binding, green fluorescence polarization. AID 875. Potency, µM (doses to about 76.9 µM), hits mostly inhibitors. 75,000 tested, 0.05% active
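Compounds were incubated for 12 min at room temperature with a complex of 100 nM fluorescein-tagged pBACH1 decapeptide and 250 nM His-tagged BRCT protein. Buffer was phosphate pH 7.3 with EDTA, DTT and Tween 20. Disruption of binding lowers the polarization signal.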
YjeE inh – inhibitors of E. coli YjeE (TsaE); P0AF67; 71,000 tested, 0.05% active; Potency, µM; purified YjeE enzyme, qHTS inhibition assay
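Fluorescence polarization of a BODIPY Texas Red–ADP probe (2 uM) bound to purified YjeE (10 uM) was read after 15 min room-temperature incubation with compounds. Loss of polarization marks inhibitors; ADP serves as titrated control.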
HEK293 cAMP cs – raises cAMP in parental HEK293 cells, TSHR agonist counter-screen; parental HEK293 CNG cAMP sensor, membrane potential fluorescence; Potency, µM (titrated, usually from 57.1 µM), actives largely listed as activators; 73,000 tested, 2.5% active; also: nearly all actives have a fitted effect of over 55% in size
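Parental HEK 293 cells stably expressing a cAMP-gated CNG channel were loaded with membrane potential dye containing 100 uM RO 20-1724 for 60 min. Compound added for 30 min; depolarization read as fluorescence intensity at 590 nm.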
BRCT PPI red – BRCT-phosphoprotein interaction inhibition (red fluorophore); P38398; BRCT-phosphopeptide binding, red fluorescence polarization; Potency, µM (titrated, usually from 76.9 µM), usual class: inhibitors; 75,000 tested, 0.03% active; AID 892
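Fluorescence polarization: 100 nM His-tagged BRCA1 BRCT with 100 nM TAMRA-labelled phospho-BACH1 decapeptide, phosphate buffer pH 7.3 with 150 mM NaCl, DTT, 0.01% Tween 20; 12 min RT. Binding inhibition seen as FP decrease.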
TSHR agonist – activates the human thyroid stimulating hormone receptor; HEK293-CNG-TSHR cells (CNG channel as cAMP sensor), membrane potential dye, cAMP; Potency, µM (doses to about 57.1 µM), most hits filed as activators; 73,000 tested, 0.48% active; AID 926; active = well fitted activation curve with a large enough effect in the main read-out, with a control signal flat, not every such curve was filed as active; inconclusive = small, poorly fitted or top-dose-only effect, or a change in a side signal; inactive = no such curve, though single readings can be large or run the other way; reference of the percent scale not stated here;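 also: the control signal comes from parental cells without the receptor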
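HEK 293 cells stably expressing TSHR and a cAMP-gated CNG channel; parental CNG-only cells as counterscreen. Cells preloaded 60 min with membrane potential dye plus 100 uM RO 20-1724, then compound 30 min; fluorescence read at 590 nm.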
A number is an active result; 0 = inactive; ? = inconclusive; - = no result shown; ! = not confirmed by another sample; [ ] = remark or other dose. This is a sample that favours compounds with a hit; in the whole collection about 3.2% have one here. Unless noted, calls follow the shape of the dose curve; as a rule, active = well fitted curve in the direction sought with a large enough effect; inconclusive = small, poorly fitted or top-dose-only effect, or another doubt; inactive = no such curve, though single readings can be large; an effect the other way counts as inactive or inconclusive.

SMILES | Pol III holo inh | BRCT PPI green | YjeE inh | HEK293 cAMP cs | BRCT PPI red | TSHR agonist
O=C1CCCCC1Sc1nnc(Cc2cccs2)n1CCc1ccccc1 (configuration not stated) | 0 | 0 | 0 | 10µM | 0 | ?
O=C(c1cnn2c(C(F)(F)F)cc(-c3ccco3)nc12)N1CCCCCC1 | 0 | 0 | 0 | 32µM | 0 | ?
COc1cc(NC(=O)Cc2ccc(Cl)cc2)ccc1NC(=O)c1ccco1 | 0 | 0 | 0 | 0 | 0 | 0
COc1ccc(C(c2nnnn2Cc2ccccc2)N2CCN(C(=O)c3ccco3)CC2)cc1 (configuration not stated) | 0 | 0 | 0 | ? | 0 | ?
CCCCn1c(NC(=O)c2ccccc2)nc2ccccc21 | 0 | 0 | 0 | 31.6µM | 0 | ?
CCOC(=O)c1oc2ccccc2c1NC(=O)c1cccc(OC)c1 | 0 | 0 | 0 | 32µM | 0 | ?
O=C(NCc1ccc2c(c1)OCO2)c1ccc2snnc2c1 | 0 | 0 | 0 | 7.9µM | 0 | ?
COc1cccc(C(=O)NC2=NCCS2)c1OC | 0 | 0 | 0 | 0 | 0 | 0
O=C(O)CCC(=O)N1CCc2cc(S(=O)(=O)N3CCCCC3)ccc21 | 0 | 0 | 0 | 0 | 0 | 0
O=S(=O)(NCCCCCNS(=O)(=O)c1ccccc1)c1ccccc1 | 0 | 0 | 0 | 0 | 0 | 0
CCN(CC)c1ccc(NC(=O)c2cc3ccccc3o2)c(C)c1 | 0 | 0 | 0 | 0 | 0 | 0
O=C(NCc1ccco1)C1(c2ccccc2)CCCC1 | 0 | 0 | 0 | ? | 0 | ?
COc1cccc(C(c2nnnn2CCc2ccccc2)N2CCN(c3ccccc3)CC2)c1OC (configuration not stated) | 0 | 0 | 0 | 7.94µM | 0 | ?
CCc1c(O)nc(SCC(=O)Nc2ccc3c(c2)CCC3)[nH]c1=O | 0 | 0 | 0 | 25µM | 0 | ?
CC1(C)SC2C(NC(=O)C(NC(=O)N3CCNC3=O)c3ccccc3)C(=O)N2C1C(=O)O (configuration not stated) | - | 0[3.08 µM] | - | - | 0 | -
CC1CCC2(CC1)NC(=O)N(Cc1nc(-c3ccccc3)no1)C2=O (configuration not stated) | 0 | 0 | 0 | 0 | 0 | 0
COc1ccc(CNc2nc3nc(C)cc(C)n3n2)cc1OC | 0 | 0 | 0 | 0 | 0 | 0
COc1cccc2cc(-c3nnc(SCC(=O)Nc4cc(C(F)(F)F)ccc4Cl)n3N)oc12 | 0 | 0 | 0 | 25.1µM | 0 | ?
COc1ccc(C/C(O)=C(\C#N)c2nc3ccccc3s2)cc1 | 0 | 0 | 0 | 31.6µM | 0 | ?
O=C(NCc1cccnc1)C1CC(=O)N(c2ccc(F)cc2)C1 (configuration not stated) | 0 | 0 | 0 | 0 | 0 | 0
O=S(=O)(NCc1cccnc1)c1ccc(Cl)c(Cl)c1Cl | 0 | 0 | 0 | 0 | 0 | 0
Cc1cc2c(C(C)C)c(O)c(O)c(C=O)c2c(O)c1-c1c(C)cc2c(C(C)C)c(O)c(O)c(C=O)c2c1O | 0 | 0 | 100µM! | 0 | 0 | 0
O=C(O)c1cc(-c2ccccc2)nc2ccccc12 | 0 | 0 | 0 | 0 | 0 | 0
CC(=O)NC12CC3CC(C1)CC(C(=O)OCC(=O)c1ccc4c(c1)OCCO4)(C3)C2 | 0 | 0 | 0 | 0 | 0 | 0
COC(=O)c1cn(CC(=O)NC2CCCCC2)c2ccccc12 | 0 | 0 | 0 | 0 | 0 | 0
SMILES | Pol III holo inh | BRCT PPI green | YjeE inh | HEK293 cAMP cs | BRCT PPI red | TSHR agonist
Fc1ccccc1CSc1nnc(-c2cnccn2)n1Cc1ccco1 | 0 | 0 | 0 | 25µM | 0 | ?
O=C(c1ccco1)N(CC1CCCO1)c1nc(-c2ccccc2)cs1 (configuration not stated) | 0 | 0 | 0 | ? | 0 | ?
O=C(c1cccs1)N(CC1CCCO1)c1nc(-c2ccccc2)cs1 (configuration not stated) | 0 | 0 | 0 | 16µM | 0 | ?
COC(=O)[C@@]1(Cc2ccc(OC)cc2)[C@H]2c3cc(C(=O)N(C)C)n(Cc4ccsc4Br)c3C[C@H]2CN1C(=O)c1ccccc1 | 0 | 0 | 0 | 6.3µM | 0 | ?
CCOC(=O)C1CCCN(CC(=O)NC2CC2)C1 (configuration not stated) | 0 | 0 | 0 | 0 | 0 | 0
COC(=O)c1cc2c(s1)-c1ccccc1OC2 | 0 | 0 | 0 | 0 | 0 | -
COC(=O)[C@@]1(Cc2ccccc2)[C@H]2c3cc(C(=O)N4CCCC4)n(Cc4cccc5ccccc45)c3C[C@H]2CN1C(=O)c1ccccc1 | 0 | 0 | 0 | 1.6µM | 0 | ?
Fc1ccc(Cn2nnnc2CN2CCN(C3CCCCC3)CC2)cc1 | 0 | 0 | 0 | 10µM | 0 | ?
CCCCCCc1c(O)c2ccccc2[nH]c1=O | 0 | 0 | 0 | 0 | 0 | 0
O=C(CSc1ccccc1C(=O)O)NCc1ccco1 | 0 | 0 | 0 | 0 | 0 | 0
CCS(=O)(=O)Nc1ccc(C(=O)CC2(O)C(=O)Nc3ccc(Br)cc32)cc1 (configuration not stated) | 0 | 0 | 0 | 0 | 0 | 0
Cc1cccc(C)c1NC(=O)CSc1nnc(-c2ccoc2C)n1C | 0 | 0 | 0 | 0 | 0 | 0
CC(=O)[C@@]1(O)Cc2c(O)c3c(c(O)c2[C@H](O[C@H]2C[C@H](N)[C@H](O)[C@H](C)O2)C1)C(=O)c1ccccc1C3=O | 3.98µM | 0 | 50.1µM | ? | 12.6µM | ?
Cc1ccccc1N1C(=O)c2cc(S(N)(=O)=O)c(Cl)cc2N[C@H]1C | 0 | 0 | 0 | 0 | 0 | 0
Cc1coc(C)c1C(=O)CC1(O)C(=O)N(Cc2ccccc2)c2ccccc21 (configuration not stated) | 0 | 0 | 0 | 0 | 0 | 0
COC(=O)[C@@]1(Cc2ccc(OC)cc2)[C@H]2c3cc(C(=O)N(C)C)n(Cc4ccc(C)c(F)c4F)c3C[C@H]2CN1C(=O)c1ccccc1 | 0 | 0 | 0 | 2.5µM | 0 | ?
Clc1ccc(OCc2nc(-c3ccncc3)no2)c(Cl)c1 | 0 | 0 | 0 | 25µM | 0 | ?
CCOc1nc(-c2ccc(OC)cc2)ccc1-c1noc(C)n1 | 0 | 0 | 0 | 0 | 0 | 0
CCCn1c(NC(=O)c2ccco2)nc2ccccc21 | - | 0 | - | 0 | 0 | 0
CCOC(=O)N1CCN(C(=O)c2cnn3ccccc23)CC1 | 0 | 0 | 32µM | 0 | 0 | 0

Screens as filed in PubChem.
